Screens deposited in PubChem by National Center for Advancing Translational Sciences (NCATS).
The list is not random: actives were taken first. Their share in the collection is about 12%.
PLK1 PBD inh: qHTS for Inhibitors of PLK1-PDB (polo-like kinase 1 - polo-box domain): Primary Screen; actives 2.8% (n = 360,000); Plk1 PBD binding of FITC phosphopeptide, fluorescence polarization; Serine/threonine-protein kinase PLK1 (Homo sapiens), P53350; Potency, µM, for the others: max response, negative = inhibition, actives largely listed as inhibitors; also: potency is read from the fitted curve at half-maximal effect; series mostly up to about 57 µM; % is scaled to controls: 0 for no effect and ±100 for the full control effect; nearly all actives have a fitted effect of over 65% in size
BAZ2B block: qHTS Assay for Inhibitors of BAZ2B | AlphaScreen BAZ2B-H3K14Ac peptide displacement | actives 4.4% (n = 360,000) | Potency, µM (highest dose often 114 µM), for inactives: top-dose activity change, negative = inhibition, hits mostly inhibitors; also: potency is read from the fitted curve at half-maximal effect; % is scaled to controls: 0 for no effect and ±100 for the full control effect; nearly all actives have a fitted effect of over 60% in size
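Compounds, titrated to a top concentration of 110 uM, were incubated 30 min at room temperature with preformed BAZ2B/acetyl-K14 H3 peptide complex (50 nM each). Proximity signal was measured by AlphaScreen after 20 min with beads.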
G9a block: qHTS Assay for Inhibitors of Histone Lysine Methyltransferase G9a | G9a H3K9 monomethylation, AlphaScreen, 2 h | Potency, µM (titrated, usually from 102 µM), without a hit: top-dose activity, negative = inhibition, usual class: inhibitors | actives 8.8% (n = 350,000) | AID 504332, 2011; also: potency is read from the fitted curve at half-maximal effect; % is scaled to controls: 0 for no effect and ±100 for the full control effect; nearly all actives have a fitted effect of over 75% in size
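AlphaScreen detection with an anti-monomethyl H3K9 antibody quantified product after a 2 h room-temperature reaction containing 500 nM biotinylated H3K9 peptide, 20 µM SAM and 20 nM enzyme, which had been preincubated 15 min with compound.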
HP1b chromo inh: HTS for Inhibitors of HP1-beta Chromodomain Interactions with Methylated Histone Tails. Potency, µM (series often up to 114 µM), without a hit: top-dose activity change, negative = inhibition, most hits filed as inhibitors. Chromobox protein homolog 1 (Homo sapiens), P83916. actives 0.56% (n = 390,000). AlphaScreen HP1-beta / biotin-H3K9me3 peptide binding; also: potency is read from the fitted curve at half-maximal effect; nearly all actives have a fitted effect of over 70% in size
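HP1-beta protein (50 nM final) preincubated 30 min at room temperature with biotinylated H3(1-18)K9me3 peptide (50 nM) in PBS pH 7.4, 0.01% Tween-20, then compound added for 30 min. AlphaScreen streptavidin donor/nickel chelate acceptor beads (10 ug/mL final), 30 min dark, luminescence read.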
JMJD2A Tudor inh: qHTS Assay for Inhibitors of JMJD2A-Tudor Domain | AID 504339, 2011 | AlphaScreen JMJD2A-Tudor / H3K4me3 peptide binding | actives 4.4% (n = 390,000) | Potency, µM (highest dose often 114 µM), for the others: at the highest dose activity change, negative = inhibition, actives largely listed as inhibitors; also: potency is read from the fitted curve at half-maximal effect; % is scaled to controls: 0 for no effect and ±100 for the full control effect; nearly all actives have a fitted effect of over 50% in size
PI5P4Ka inh: qHTS for Inhibitors of phosphatidylinositol 5-phosphate 4-kinase (PI5P4K); Phosphatidylinositol 5-phosphate 4-kinase type-2 alpha (Homo sapiens), P48426; PI5P4Kalpha enzyme, ADP-Glo luminescence, 60 min; hits give low values; max response, %; actives 1.2% (n = 330,000); AID 652105, 2013; active = max response of -50% or lower; inconclusive = between -30% and -50%; inactive = -30% or higher; also: value at the top dose of about 77 µM; % is scaled to controls: 0 for no effect and ±100 for the full control effect
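PI5P4Kalpha ADP-Glo assay; 5 microM ATP final; 60 min RT reaction; HEPES pH 7.4/EGTA/CHAPS, 5% DMSO; controls lacking substrate or enzyme; luminescent end-point.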
Starred values were filed as active, the others as inactive; ? = inconclusive; / = no result given; ! = not active in a repeat; [ ] = another dose, or the depositor's remark. Unless noted, calls follow the shape of the dose curve; as a rule, active = well fitted curve in the direction sought with a large enough effect; inconclusive = small, poorly fitted or top-dose-only effect, or another doubt; inactive = no such curve, though single readings can be large; an effect the other way counts as inactive or inconclusive.

SMILES | PLK1 PBD inh | BAZ2B block | G9a block | HP1b chromo inh | JMJD2A Tudor inh | PI5P4Ka inh
O=C(NCC[C@@H]1CC[C@@H](NS(=O)(=O)c2ccccc2)[C@@H](CO)O1)c1cc(Cl)cc(Cl)c1 | -7.0% | / | / | / | / | 0.2
O=C(NNc1ccccc1)C(=O)NNS(=O)(=O)c1ccc([N+](=O)[O-])cc1 | -5.5% | -27.2% | 6.31µM* | 10.5% | 3.16µM* | 1.2
C/C(=N\NC(=O)CNc1ccc(F)cc1)c1cc2ccccc2o1 | -6.7% | ? | ? | -15.9% | ? | -3.1
CCc1nc2sc3c(c2c(=O)n1CCO)CCC3 | -0.2% | -16.7% | 22.1% | 45.1% | -2.8% | 1.6
Cc1ccc(CNC(=O)CCS(=O)(=O)c2ccc(Br)cc2)cc1 | 16.8µM* | ? | 8.91µM* | 7.08µM* | 17.8µM* | -0.6
CCOc1ccc(NC(=O)C(=O)NCCN2CCN(S(=O)(=O)c3ccc(C)cc3)CC2)cc1 | -5.1% | 5.0% | 0.1% | 1.1% | -20.4% | 0.3
CSc1nc(=O)[nH]c2nc[nH]c12 | / | / | / | 11.2%[57 µM] | -4.6%[57.1 µM] | /
O=C1C(=O)C(c2ccc(O)cc2O)Oc2cc(O)cc(O)c21 (centres undefined) | / | / | / | ? | 14.1µM* | /
CCCS(=O)(=O)N1CCN(c2cc3c(cc2[N+](=O)[O-])n(C)c(=O)n3C)CC1 | -7.8% | 56.2µM* | -5.4% | 40.1% | 0.0%[57.1 µM] | -1.7
CSc1nc(N)c2c(n1)N(C)C=NS2(=O)=O | -9.1% | / | / | -1.1% | -10.3% | 0.8
CC(C)(C)C1CCc2onc(C(=O)Nc3sc4c(c3C#N)CCCC4)c2C1 (centres undefined) | / | -17.8% | 2.82µM* | -18.4% | -25.9% | /
CCOc1ccc(CCNC(=O)COC(=O)CNS(=O)(=O)c2ccc(NC(C)=O)cc2)cc1OCC | 5.6% | 1.3% | -32.9% | 6.0% | -12.4% | -0.5
Cc1cc(F)ccc1NC(=O)Cn1cc(S(=O)(=O)NC(C)C)c(S(=O)(=O)NC(C)C)c1 | / | 10.1%[57.1 µM] | 4.4%[59 µM] | 33.4% | 0.6% | /
COc1cccc(C2CC(c3cccc(NS(C)(=O)=O)c3)=NN2C(=O)c2ccccc2)c1OC (centres undefined) | -11.0% | -24.9% | -42.1%[59 µM] | 15.5% | -20.1% | -10.5
COc1ccccc1NC(=O)c1cc(-c2ccc(C)o2)nc2ccccc12 | -13.5% | -11.5% | 39.8µM* | 4.2% | -9.7% | 6.5
CN(C)S(=O)(=O)c1cccc(NC(=O)COC(=O)c2cc3ccccc3oc2=O)c1 | -23.0% | 18.2% | 79.4µM* | 25.0% | -11.3% | -6.7
CCOC(=O)c1c2c([nH]c(=S)c1C#N)CCCC2 | ? | ? | / | -14.6% | 8.91µM* | ?
Cn1cccc1/C=N/NC(=O)c1cccc(OC(F)(F)C(F)F)c1 | ? | ? | ? | ? | 79.4µM* | -9.2
O=C(Nc1nn[nH]n1)c1ccc(S(=O)(=O)N2CCCCC2)cc1 | -1.8% | 70.8µM* | 50.1µM* | 57.6% | ? | -23.9
O=c1c2ccccc2nc2oc3ccccc3n12 | ? | 4.8% | 25.1µM* | -10.0% | -13.2% | -8.6
Cc1cs/c(=N\N=C\c2ccccc2)n1Cc1ccco1 | -4.0% | 12.6µM* | 14.1µM* | ? | 35.5µM* | 12.5
O=C(COC(=O)/C=C/c1ccco1)NCc1ccc2c(c1)OCO2 | -5.0% | 70.8µM* | 56.2µM* | -0.3% | -19.2% | -28.2
Cc1nc2ccn(Cc3ccco3)c(=O)c2cc1C(=O)NCc1ccc(Cl)cc1 | / | -22.2% | -0.6%[59 µM] | 18.9% | -18.3% | /
Cc1ccccc1CNC(=O)Cn1ncn2nc(-c3cccs3)cc2c1=O | / | -16.0% | -11.7%[59 µM] | 52.7% | 5.3% | /
C#CCOCCOCCOCCNc1nc(N2CCN(C(=O)[C@H](CCCN=C(N)N)n3cc(C(N)[C@H](C)CC)nn3)CC2)nc(N2CCN(C(=O)[C@H](CC(N)=O)n3cc(C(N)[C@@H](C)CC)nn3)CC2)n1 (some centres undefined) | ? | / | / | 80.9% | ? | 14.7
SMILES | PLK1 PBD inh | BAZ2B block | G9a block | HP1b chromo inh | JMJD2A Tudor inh | PI5P4Ka inh
O=C(Nc1ccncc1)Nc1ccccn1 | -0.5% | -0.5% | -4.9%[12.7 µM] | 26.3% | -3.8% | 4.7
Cc1ccc(C(c2nnnn2Cc2cccs2)N2CCN(C(=O)c3ccco3)CC2)cc1 (centres undefined) | -26.6% | ? | 39.8µM* | 22.1% | ? | 2.0
O=C(O)COc1ccccc1C=NNc1ccc([N+](=O)[O-])cc1S(=O)(=O)Nc1ccc(Cl)cc1 | 23.8µM* | / | / | -6.1% | -33.1% | ?
O=C(NC1CCCC1)c1ccc2nc(-c3ccco3)c(-c3ccco3)nc2c1 | 8.44µM* | ? | 5.01µM* | 79.4µM* | 28.2µM* | -62.9*
COc1cc2c(cc1OC)CN(c1ccc(F)cc1[N+](=O)[O-])CC2 | -15.6% | 39.8µM* | 35.5µM* | ? | 50.1µM* | 5.2
CCOC(=O)c1ccc(NC(=O)CCn2nnc3ccccc32)cc1 | 0.1% | 1.4% | -2.6%[59 µM] | 32.0% | 1.6% | 1.4
COc1cc(NS(=O)(=O)c2ccc(NC(=O)/C(=C\c3ccccc3OC)NC(=O)c3ccccc3)cc2)nc(OC)n1 | -11.6% | -2.5% | 20µM* | 27.4% | -30.4% | /
CCc1ccccc1N1C(=O)N(CC(=O)c2ccc(Cl)cc2)c2ccccc2S1(=O)=O | / | 4.3% | 0.0%[59 µM] | 33.2% | -5.7% | /
CCC(=O)N1c2ccccc2CC1C(=O)NCCCN1CCN(c2cccc(Cl)c2)CC1 (centres undefined) | / | -20.5% | 8.7%[12.7 µM] | 33.9% | -13.6% | /
CCOC(=O)C1CCCN(C(=O)CCc2nnc(-c3ccc(C(C)=O)s3)o2)C1 (centres undefined) | -20.8% | 20.8%[57.1 µM] | 35.5µM* | 46.4% | -15.1% | 13.0
CC1CCN(CCCCOc2ccc(Br)cc2)CC1 | 7.6% | -35.5% | ? | -45.8% | 5.01µM* | -6.7
Cc1ccc(OCc2nc(-c3ccccc3)no2)cc1 | 11.9µM* | 125.0% | 440.4% | 82.8% | -2.9%[11.4 µM] | -1.0
Cc1cc(O)ccc1Nc1nc(-c2cccnc2)cs1 | -2.1% | ? | / | 2.8% | -18.4% | 3.2
CCc1cccc(CC)c1NC(=S)NCCc1c(C)[nH]c2ccc(C)cc12 | -7.9% | 28.2µM* | 39.8µM* | -21.7% | 31.6µM* | 0.8
Cc1noc(C)c1C(=O)N1CCC2(CC1)CN(c1ccccc1)C2 | / | / | 1.1%[12.7 µM] | / | / | /
Brc1ccc(-c2nc3ncccn3c2Nc2ccc3c(c2)OCCO3)o1 | -6.3% | 50.1µM* | ? | -4.8% | ? | -5.7
C/C(=N\NC(=O)c1cc2ccccc2cc1O)c1ccccn1 | ? | 10µM* | / | 19.9%[57 µM] | 17.8µM* | -53.5*
Clc1ccccc1-c1nc(/C=N/N2CCOCC2)c2ccccn12 | 23.8µM* | / | 28.2µM* | ? | ? | -8.8
Cc1ccc(CNC(=O)c2c(O)nc3ccccn3c2=O)cc1 | / | -26.3% | ? | 56.6% | 4.7% | /
Cc1ccc(NC(=O)CSc2nnc(-c3cccnc3)o2)c(C)c1 | ? | 2.9% | 44.7µM* | 32.6% | -13.5% | 15.3
